# Screens deposited in PubChem BioAssay by National Center for Advancing Translational Sciences (NCATS).
# Sampled rows, rich in hits. Any-hit rate of the full collection: about 3.7%.
# HTT-AS promoter = Primary qHTS for Identification of Small Molecule Activators of Huntingtin-Antisense Promoter Activity; HEK293 HTT-AS promoter firefly luciferase reporter, 24 h; response scale: percent change from vehicle, -100% = no light; Potency, µM (titrated, usually from 57.5 µM), most hits filed as activators; 0.24% of 48,000 active; AID 1508624, 2021; further: nearly all actives have a fitted effect of over 55% in size
#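 Firefly luciferase readout (Dual-Glo, 10 min RT) after 24 h, 37 °C compound exposure (final up to 57.5 uM) of HEK293 reporter cells cultured 24 h beforehand; PTC124 at 50 uM final as control inhibitor; activity scaled vehicle 0%, zero RLU -100%.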
# GPR32 ag = qHTS for Agonists of Human Resolvin D1 Receptor DRV1 | Probable G-protein coupled receptor 32 (Homo sapiens), O75388 | CHO-K1 GPR32 beta-arrestin PathHunter luminescence, 90 min; zero percent set by DMSO-only wells | activation, % at 76.9 µM | 2.5% of 48,000 active | AID 1346428, 2018;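 active means activation of at least 60% and not above a set upper limit, about 1 call in 100 departs from these limits; inconclusive means activation of 40% to 60%, or above that upper limit; inactive means activation under 40%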
# Target sequence (O75388 whole entry, looked up): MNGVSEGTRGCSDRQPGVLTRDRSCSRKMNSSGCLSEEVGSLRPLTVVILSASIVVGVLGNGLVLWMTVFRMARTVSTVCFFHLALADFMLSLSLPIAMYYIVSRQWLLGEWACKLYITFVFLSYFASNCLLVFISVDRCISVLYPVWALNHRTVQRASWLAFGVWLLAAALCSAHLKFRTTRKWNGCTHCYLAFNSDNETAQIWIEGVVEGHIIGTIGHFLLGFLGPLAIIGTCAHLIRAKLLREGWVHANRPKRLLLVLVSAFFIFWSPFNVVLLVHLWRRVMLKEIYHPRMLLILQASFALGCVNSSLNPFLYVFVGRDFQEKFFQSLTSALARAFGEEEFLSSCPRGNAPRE
#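 Engineered CHO-K1 line co-expressing GPR32-ProLink and EA-beta-arrestin. Compound treatment lasted 90 min at 37 °C. Luminescence was recorded after 1 h with substrate at ambient temperature, relative to DMSO basal wells.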
# HTT promoter inh = Primary qHTS for Identification of Small Molecule Inhibitors of Huntingtin Promoter Activity; HEK293 HTT promoter firefly luciferase reporter, 24 h; Potency, µM (titrated, usually from 57.5 µM), actives largely listed as inhibitors; 0.93% of 48,000 active; further: nearly all actives have a fitted effect of over 50% in size
#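 HEK293 cells carrying firefly luciferase reporters were seeded at 2,500 per well in Opti-MEM and cultured for 24 h. They were then treated with compounds at up to 57.5 uM final for 24 h at 37 degrees C before Dual-Glo luminescence readout.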
# Numbers stand for hits; 0 = inactive; ? = inconclusive; - = not tested or not shown. Unless noted, the call rests on the fitted dose curve; in most records, active means well fitted curve in the direction sought with a large enough effect; inconclusive means small, poorly fitted or top-dose-only effect, or another doubt; inactive means no such curve, though single readings can be large; an effect the other way counts as inactive or inconclusive.
SMILES,HTT-AS promoter,GPR32 ag,HTT promoter inh
Cc1c(Cl)ccc2sc(N3CCN(C(=O)c4ccco4)CC3)nc12,?,85,0
COc1cccc(C2=CC(c3ccccc3F)n3ncc(C(=O)Nc4ccc(F)cc4)c3N2)c1 (stereo unspecified),0,71,?
CC1Cc2cc(S(=O)(=O)NCc3ccccc3)ccc2N1C(=O)C1CCC1 (stereo unspecified),0,0,?
COc1cc(OC)cc(-c2cc3nc(C)c(CCC(=O)Nc4ccc(F)c(Cl)c4)c(C)n3n2)c1,0,0,1.6µM
CCN(CCCNC(=O)c1cc2c(Cl)nc3ccccc3c2s1)Cc1ccccc1,0,95,0
NC(=O)NC1N=C([O][Al])NC1=O (stereo unspecified),0,0,0
CCS(=O)(=O)N1CCc2cc(C(=O)Nc3cccc(C(C)=O)c3)ccc21,0,0,0
CCCCc1ccc(NC(=O)c2ccc3c(c2)CCN3S(=O)(=O)CC)cc1,0,0,22.4µM
COCCCNc1ncnc2c1cnn2-c1ccc(F)cc1,0,0,0
CCc1ccc(Nc2ncnc3c2cnn3-c2cc(Cl)ccc2C)cc1,?,0,0
NC(=O)c1cc[n+](CC2=C(C(=O)[O-])N3C(=O)[C@@H](NC(=O)Cc4cccs4)[C@H]3SC2)cc1,0,0,0
COc1ccc(-n2ccnc(NCc3ccc(C)cc3)c2=O)cc1OC,0,64.8,0
CCOC(=O)C(=O)CCc1ccccc1,0,0,0
O=C(Cn1c(=O)oc2cc(S(=O)(=O)NCc3ccccc3)ccc21)NCc1ccc(Cl)cc1,0,0,?
Cc1nc2cc(-c3cccc(F)c3)nn2c(C)c1CCC(=O)NCCc1ccccc1,0,0,?
CC(C)c1ccc(NS(=O)(=O)c2ccc3[nH]cc(C(=O)NC4CCCCC4)c(=O)c3c2)cc1,0,0,0
O=C(Nc1ccc2nc(SCC(=O)N3CCCC3)sc2c1)c1ccc(Br)cc1,0,0,0
Cc1cn2c(-c3cn[nH]c3)cnc2c(Nc2ccc(C(=O)N3CCNCC3)cc2F)n1,0,-,?
CCCN(c1ccccc1CC)S(=O)(=O)c1ccc2c(c1)CC(C)N2C(=O)C1CC1 (stereo unspecified),0,0,22µM
Cc1cccc(-n2nnc(-c3nc(-c4cccs4)no3)c2N)c1,?,0,0
Cc1cc(=O)oc2cc(O[C@@H]3SC[C@@H](O)[C@H](O)[C@H]3O)ccc12,0,0,0
COC(=O)C(NC(=O)CCc1c(C)nc2cc(-c3cccc(F)c3)nn2c1C)C(C)C (stereo unspecified),0,0,11µM
C[C@@H]1CN(Cc2ccc(F)cc2)[C@@H](C)CN1C(=O)c1cc2c(C(=O)C(=O)N(C)C)cn(C)c2cc1Cl,0,-,?
Cc1ccc2nc3c(c(Nc4ccc(C)c(C)c4)c2c1)CCC3,0,101.0,?
O=C(Nc1cccc(Cl)c1)C1CCCN(c2nn3cc(-c4ccc(F)cc4)nc3s2)C1 (stereo unspecified),0,0,4µM
SMILES,HTT-AS promoter,GPR32 ag,HTT promoter inh
CN(C)c1ccc(CNC(=O)C2CCCN(S(=O)(=O)c3ccc4c(c3)oc(=O)n4C)C2)cc1 (stereo unspecified),0,0,0
Cc1[nH]c2ccccc2c1C1(O)C(=O)N(Cc2ccccc2)c2ccc(Br)cc21 (stereo unspecified),0,?,0
Cc1ccc(CN2CCCn3nc(C(=O)NCc4cc(C)ccc4C)cc3C2=O)cc1,0,0,28µM
CCN(CCCNC(=O)c1cc2c(=O)n(C)c3ccccc3c2s1)c1ccccc1,0,70,0
O=C(NN1CCCC1)NS(=O)(=O)c1ccc(Cl)cc1,0,0,0
Cc1ccc(CCNC(=O)c2c[nH]c3ccc(S(=O)(=O)Nc4ccc(C)cc4C)cc3c2=O)cc1,0,0,?
COC(=O)Nc1ccc(-c2nc(N3CCOCC3)c3cnn(C4CCN(Cc5cccnc5)CC4)c3n2)cc1,0,-,?
Cc1ccc(-c2cn3nc(N4CCCC(C(=O)NCc5ccccc5F)C4)sc3n2)cc1 (stereo unspecified),0,0,?
Cc1cccc(N(C)S(=O)(=O)c2nnc(NC(=O)c3cccs3)s2)c1,0,73,0
CCn1c(=O)sc2cc(NS(=O)(=O)c3ccc(F)c(C)c3)ccc21,0,0,14.1µM
Cc1ccc(-n2ccnc(NCCc3ccccc3)c2=O)cc1C,0,0,0
Cc1ccc2oc(-c3ccc(C)c(NC(=O)C(C)(C)Oc4ccc(Cl)cc4)c3)nc2c1,10µM,0,0
CCCCN(c1ccccc1)S(=O)(=O)c1ccc2c(c1)CC(C)N2C(=O)C1CC1 (stereo unspecified),0,0,?
CCc1ccc(NC(=O)Cn2nc(SC)c(S(=O)(=O)c3ccc(OC)cc3)c2N)cc1,0,0,0
Cc1ccc(C(=O)Nc2cc(-c3nc4cc(Cl)ccc4o3)ccc2C)c(C)c1,0,0,0
CCN(CCCNC(=O)c1cc2c(=O)n(C)c3ccccc3c2s1)Cc1ccccc1,0,0,0
CCc1ccc(CNC(=O)c2ccc(-n3c(C)cc4c3CCC(C)C4)cc2)cc1 (stereo unspecified),0,0,0
Cc1cccc(NC(=O)Cn2c(=O)oc3cc(S(=O)(=O)NC4CCCC4)ccc32)c1,0,0,?
Cc1sccc1Br,0,0,0
COc1cccc(C(=O)NC(c2ccc(Cl)cc2)c2cc(Cl)c3cccnc3c2O)c1 (stereo unspecified),0,0,?
CCOC(=O)c1ccc2ncc(C(=O)OCC)c(NCCc3ccc(OC)c(OC)c3)c2c1,0,0,0
CCS(=O)(=O)N1CCc2cc(C(=O)Nc3ccc(OC)c(Cl)c3)ccc21,0,0,?
Cc1ccc(C)c(S(=O)(=O)NCCc2csc(-c3ccc(Cl)cc3)n2)c1,0,74,?
CCC(=O)N1CCc2cc(S(=O)(=O)CCC(=O)Nc3ccc(Cl)c(C(F)(F)F)c3)ccc21,0,88,?
CC1(C)CCC(c2ccc(Cl)cc2)=C(CN2CCN(c3ccc(C(=O)NS(=O)(=O)c4ccc(N[C@H](CCN5CCOCC5)CSc5ccccc5)c(S(=O)(=O)C(F)(F)F)c4)cc3)CC2)C1,0,-,0
SMILES,HTT-AS promoter,GPR32 ag,HTT promoter inh
COC(=O)c1nnn(CC(=O)Nc2cc(F)ccc2F)c1C(=O)OC,0,0,0
Cc1ccc(CN2CCNCC2)cc1NC(=O)CNc1ccc(F)c(F)c1,0,-,0
CN(C)c1nc(Cc2ccc(NC(=O)c3ccc(C(F)(F)F)cc3)cc2)nc(N(C)C)c1CC(=O)O,0,-,0
CN1CCC(COc2cnc(-c3cccc(Cn4nc(-c5cccc(C#N)c5)ccc4=O)c3)nc2)CC1,0,-,?
CC(C)c1nnc(NC(=O)c2nc(SCc3ccc(F)cc3)ncc2Cl)s1,0,109.1,0
Cc1ccc(CCNC(=O)c2cc3ccccn3n2)cc1,-,111,-
